# Measurements published in PubChem BioAssay.
# Values without a mark were called inactive. The list shows a part of the results. Calls of active or inactive are those of the source.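 The calls were made as follows, unless noted: active = membrane potential signal moves up or down beyond 5 SD from buffer-only wells, on both duplicate plates; inactive = the rest.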
# Experiments:
# [1] = parental HEK293 membrane potential modulation, confirmation, counter-screen for TRPC6 modulator project, cell-based (AID 488924); details: parental HEK293, membrane potential dye fluorescence; at 10 µM
# [2] = modulation of acetylcholine-evoked membrane potential, parental HEK293, confirmation, counter-screen for TRPC6 modulator project, cell-based, second counter-screen, membrane potential dye (AID 488926;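 active = membrane potential signal drops by more than 5 SD from the mean control signal, in both duplicate plates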;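 as to inhibition: plate controls were acetylcholine ECmax control wells for no effect and buffer only wells for full effect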); details: parental HEK293, membrane potential dye fluorescence, at 10 µM, after compound, maximal acetylcholine stimulation; active compounds read high
# [3] = tested on: Transient receptor potential cation channel subfamily C member 4 (mouse); assay: TRPC4 modulation by TRPC6 hit compounds, confirmation, selectivity assay for TRPC6 modulator project, cell-based, HEK293 TRPC4/mu-opioid, membrane potential dye, mouse (AID 488927;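 active = membrane potential signal moved up or down beyond 5 SD of buffer control wells, in both duplicate plates, actives on both sides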;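 as to percent change from control (negative = decrease, positive = increase): plate controls were assay buffer wells for no effect and DAMGO maximal-effect wells for full effect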); details: membrane potential fluorescence, at 10 µM
# [4] = tested on: TRPC4 (transient receptor potential cation channel C4), mouse; assay: TRPC4 inhibition by TRPC6 hit compounds, confirmation, selectivity assay for TRPC6 modulator project, cell-based, second screen, HEK293 TRPC4/mu-opioid, membrane potential dye (AID 488928;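 active = drop in membrane potential signal beyond 5 SD of the control wells in both duplicate plates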;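 also: TRPC4 counter screen for TRPC6 hits run under conditions tuned for TRPC6 not TRPC4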); details: membrane potential dye fluorescence, at 10 µM, stimulated with maximal-effect DAMGO; active compounds read high
# [5] = molecular target: Short transient receptor potential channel 6 (Mus musculus) (UniProt Q61143); assay: mouse TRPC6 channel inhibitors, confirmation, HEK293 cells, membrane potential dye, duplicate (AID 488960;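 active = fluorescence ratio falls more than 5 SD below the full-stimulation control mean, in both duplicate runs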;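 as to inhibition: integrated fluorescence ratio of peak minus minimum over baseline after agonist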); details: ACh-evoked depolarization, at 10 µM; active compounds read high
# Sequence of Short transient receptor potential channel 6 (Mus musculus) (Q61143 whole entry, looked up): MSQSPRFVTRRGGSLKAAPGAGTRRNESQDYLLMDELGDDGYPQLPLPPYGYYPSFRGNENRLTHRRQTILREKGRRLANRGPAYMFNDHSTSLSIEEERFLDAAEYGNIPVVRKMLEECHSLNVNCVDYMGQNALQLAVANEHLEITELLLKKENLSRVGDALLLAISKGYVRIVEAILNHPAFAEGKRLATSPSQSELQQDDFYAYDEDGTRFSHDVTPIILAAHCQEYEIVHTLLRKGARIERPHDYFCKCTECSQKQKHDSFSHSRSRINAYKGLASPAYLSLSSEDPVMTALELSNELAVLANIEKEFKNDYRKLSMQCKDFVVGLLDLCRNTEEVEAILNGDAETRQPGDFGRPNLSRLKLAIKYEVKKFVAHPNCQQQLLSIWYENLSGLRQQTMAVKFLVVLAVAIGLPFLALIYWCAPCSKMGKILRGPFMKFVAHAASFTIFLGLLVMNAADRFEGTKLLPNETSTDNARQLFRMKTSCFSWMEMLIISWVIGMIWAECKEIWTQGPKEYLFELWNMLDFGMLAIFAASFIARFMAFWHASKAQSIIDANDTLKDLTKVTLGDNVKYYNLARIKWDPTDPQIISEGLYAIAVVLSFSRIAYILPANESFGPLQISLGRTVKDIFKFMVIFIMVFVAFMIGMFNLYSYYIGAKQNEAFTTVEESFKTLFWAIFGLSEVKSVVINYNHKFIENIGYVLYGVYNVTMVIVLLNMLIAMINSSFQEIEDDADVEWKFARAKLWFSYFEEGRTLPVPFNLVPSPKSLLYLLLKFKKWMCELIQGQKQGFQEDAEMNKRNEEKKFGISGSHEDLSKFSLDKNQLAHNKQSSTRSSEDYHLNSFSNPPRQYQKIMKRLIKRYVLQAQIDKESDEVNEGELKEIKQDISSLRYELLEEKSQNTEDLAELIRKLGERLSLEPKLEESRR
# [6] = molecular target: Short transient receptor potential channel 6 (Mus musculus) (UniProt Q61143); assay: mouse TRPC6 channel activators, confirmation, HEK293 cells, membrane potential dye, duplicate (AID 488961;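 active = ratio signal rise beyond 5 SD above unstimulated control wells' mean, seen in both duplicate runs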;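 as to activation: plate controls were buffer EC0 wells for no effect and acetylcholine ECmax response for full effect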); details: HEK293-TRPC6 membrane potential dye fluorescence, FDSS, at 10 µM; active compounds read high
# [7] = molecular target: Potassium voltage-gated channel subfamily KQT member 1 (Homo sapiens) (UniProt P51787); assay: KCNQ1 potassium channel inhibitors, confirmation, cell-based, Tl flux, duplicate (AID 588353;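 active = primary screen active, with duplicate mean exceeding buffer control mean plus 3 SD of buffer wells, cut at about 28% in these data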;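 also: 0% = buffer control ratio and 100% = XE991 inhibitor control ratio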); details: KCNQ1 cell line, FluxOR thallium flux fluorescence, at 10 µM, active compounds read high
# Sequence of Potassium voltage-gated channel subfamily KQT member 1 (Homo sapiens) (P51787 whole entry, looked up): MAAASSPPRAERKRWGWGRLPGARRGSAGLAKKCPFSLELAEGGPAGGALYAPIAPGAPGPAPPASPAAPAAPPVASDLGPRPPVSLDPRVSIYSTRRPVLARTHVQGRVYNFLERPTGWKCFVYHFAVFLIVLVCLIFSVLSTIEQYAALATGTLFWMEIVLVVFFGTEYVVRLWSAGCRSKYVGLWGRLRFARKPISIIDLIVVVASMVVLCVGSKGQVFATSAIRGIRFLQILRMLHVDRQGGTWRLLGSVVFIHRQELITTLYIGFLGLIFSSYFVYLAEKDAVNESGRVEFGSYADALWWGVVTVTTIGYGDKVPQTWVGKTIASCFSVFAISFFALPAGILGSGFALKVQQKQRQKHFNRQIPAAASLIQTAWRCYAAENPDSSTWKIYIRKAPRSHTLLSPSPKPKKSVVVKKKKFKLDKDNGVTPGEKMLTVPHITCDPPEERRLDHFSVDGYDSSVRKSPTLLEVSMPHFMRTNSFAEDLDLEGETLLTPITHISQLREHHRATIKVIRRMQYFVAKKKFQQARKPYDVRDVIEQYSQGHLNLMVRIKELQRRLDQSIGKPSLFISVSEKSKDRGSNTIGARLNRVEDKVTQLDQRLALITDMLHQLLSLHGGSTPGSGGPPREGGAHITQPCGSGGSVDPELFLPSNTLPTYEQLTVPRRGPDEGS
# [8] = thallium flux effects in parental CHO cells, counter-screen for KCNQ1 inhibitor project, cell-based, Tl flux (AID 588366;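 active = mean of duplicate thallium-flux fluorescence ratios in parental host cells more than 5 SD below the buffer control mean, cut at about 0.38 in these data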;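 also: ratio is peak minus minimum fluorescence divided by baseline fluorescence; actives read low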); details: parental CHO-K1, FluxOR thallium flux fluorescence ratio; at 10 µM; active compounds read low; zero means no signal rise above baseline
# [9] = molecular target: Potassium voltage-gated channel subfamily KQT member 2 (Rattus norvegicus) (UniProt O88943); assay: KCNQ2 channel inhibition, selectivity assay for KCNQ1 inhibitor project, cell-based (AID 651746;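 active = mean percent inhibition of the KCNQ2 thallium signal more than 5 SD above the buffer-only control wells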;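 also: 0% = buffer control wells and 100% = XE-991 inhibitor control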); details: KCNQ2 cells, FluxOR thallium flux fluorescence, at 10 µM; active compounds read high
# Sequence of Potassium voltage-gated channel subfamily KQT member 2 (Rattus norvegicus) (O88943 whole entry, looked up): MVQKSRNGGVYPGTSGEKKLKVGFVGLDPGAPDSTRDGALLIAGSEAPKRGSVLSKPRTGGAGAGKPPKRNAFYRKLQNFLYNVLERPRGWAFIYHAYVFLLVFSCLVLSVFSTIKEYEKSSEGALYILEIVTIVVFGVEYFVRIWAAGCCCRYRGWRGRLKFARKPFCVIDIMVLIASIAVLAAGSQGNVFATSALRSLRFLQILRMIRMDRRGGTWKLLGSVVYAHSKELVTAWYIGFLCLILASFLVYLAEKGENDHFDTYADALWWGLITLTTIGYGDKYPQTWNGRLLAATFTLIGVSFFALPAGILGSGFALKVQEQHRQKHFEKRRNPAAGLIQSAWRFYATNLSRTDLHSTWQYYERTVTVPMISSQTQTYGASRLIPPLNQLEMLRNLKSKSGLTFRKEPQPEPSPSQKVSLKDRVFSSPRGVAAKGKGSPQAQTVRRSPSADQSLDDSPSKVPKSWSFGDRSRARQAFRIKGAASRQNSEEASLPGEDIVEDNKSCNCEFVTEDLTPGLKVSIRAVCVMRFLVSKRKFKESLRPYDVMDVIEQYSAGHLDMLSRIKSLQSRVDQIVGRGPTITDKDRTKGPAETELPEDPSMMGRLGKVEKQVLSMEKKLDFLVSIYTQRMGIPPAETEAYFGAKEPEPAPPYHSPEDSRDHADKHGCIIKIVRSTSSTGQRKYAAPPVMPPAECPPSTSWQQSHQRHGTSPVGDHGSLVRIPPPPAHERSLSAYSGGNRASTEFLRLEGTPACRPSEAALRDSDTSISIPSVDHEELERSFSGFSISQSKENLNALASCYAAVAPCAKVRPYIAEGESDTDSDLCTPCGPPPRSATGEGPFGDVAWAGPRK
# [10] = molecular target: Potassium voltage-gated channel subfamily E member 1 (Homo sapiens) + Potassium voltage-gated channel subfamily KQT member 1 (Homo sapiens) (UniProt P15382+P51787); assay: KCNQ1/KCNE1 channel inhibition, selectivity assay for KCNQ1 inhibitor project, CHO-K1 cells, thallium flux, FluxOR (AID 652147;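 active = mean percent inhibition of duplicate wells above the buffer-only control mean plus 3 SD of those controls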;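 also: 0% = buffer only wells and 100% = XE-991 inhibitor control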); details: FluxOR thallium flux fluorescence, at 10 µM; active compounds read high
# Sequence of Potassium voltage-gated channel subfamily E member 1 (Homo sapiens) + Potassium voltage-gated channel subfamily KQT member 1 (Homo sapiens) (P51787 whole entry, looked up): as the sequence (P51787 whole entry, looked up) above
# [11] = thallium flux activation in parental CHO cells, counter-screen for KCNQ1 potentiator project (AID 493006;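 active = duplicate-averaged activation above buffer control mean plus 5 SD of those controls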;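 as to activation: fluorescence ratio of max minus min over baseline after K+ and Tl+ depolarization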); details: parental CHO-K1 cells, FluxOR thallium flux, at 10 µM; active compounds read high
# [12] = molecular target: Potassium voltage-gated channel subfamily KQT member 1 (Homo sapiens) (UniProt P51787); assay: KCNQ1 potassium channel potentiators, confirmation, FluxOR thallium flux, CHO cells, duplicates (AID 493007;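 active = potentiation averaged over duplicate wells exceeding buffer-only control mean by more than 3 SD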;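 as to outcome: cells depolarized by a potassium plus thallium sulfate stimulus after compound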;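 as to potentiation: 0% = buffer-only wells and 100% = R-L3 activator control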); details: KCNQ1 cell line, FluxOR thallium flux fluorescence, at 10 µM; active compounds read high, % of reference activator effect, buffer zero
# [13] = molecular target: Potassium voltage-gated channel subfamily KQT member 2 (Rattus norvegicus) (UniProt O88943); assay: rat KCNQ2 channel potentiation, selectivity assay for KCNQ1 potentiator project, KCNQ2-CHO-K1 cells (AID 493009;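 active = mean duplicate potentiation above the buffer control mean plus 5 SD of buffer wells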;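 also: assay conditions were tuned for KCNQ1 rather than KCNQ2 modulators; signal is max minus min fluorescence divided by baseline after thallium stimulus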); details: FluxOR thallium flux fluorescence, at 10 µM; active compounds read high, scaled: buffer 0, activator control 100
# [14] = molecular target: Potassium voltage-gated channel subfamily KQT member 1 (Homo sapiens) (UniProt P51787); assay: KCNQ1 channel current potentiators, confirmation, orthogonal assay for KCNQ1 potentiator project, IonWorks patch clamp, KCNQ1-CHO cells (AID 493184;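 active = current rise at least 3 SD above the untreated control mean in each of two repeat wells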); details: automated patch clamp current, at 10 µM; active compounds read high
compound,measurement,setting,value
COC(=O)c1ccc(NC(=O)CSc2nnc(-c3ccncc3)n2C)cc1,membrane potential signal change,[1],292% (active)
same,outcome,[2],inactive
same,"percent change from control (negative = decrease, positive = increase)",[3],35.5% (active)
same,outcome,[4],inactive
same,outcome,[5],inactive
same,activation,[6],116% (active)
Cc1cc(N2CCN(S(=O)(=O)c3ccc(C)c(C)c3)CC2)c2ccccc2n1,outcome,[1],inactive
same,outcome,[2],inactive
same,"percent change from control (negative = decrease, positive = increase)",[3],-10.5% (active)
same,inhibition,[4],65% (active)
same,outcome,[5],inactive
same,outcome,[6],inactive
CN1CCN(/N=C/c2ccc(-c3ccc([N+](=O)[O-])cc3)o2)CC1,membrane potential signal change,[1],407% (active)
same,outcome,[2],inactive
same,"percent change from control (negative = decrease, positive = increase)",[3],65.5% (active)
same,inhibition,[4],43.5% (active)
same,activation,[6],158% (active)
CCCCc1nc(NCCN)c(C#N)c2c1CSC(C)(C)C2,outcome,[1],inactive
same,outcome,[2],inactive
same,outcome,[3],inactive
same,inhibition,[4],56.5% (active)
same,outcome,[5],inactive
same,outcome,[6],inactive
CN(CC(=O)Nc1ccccc1[N+](=O)[O-])Cc1ccc(Br)cc1,outcome,[1],inactive
same,outcome,[2],inactive
same,outcome,[3],inactive
same,inhibition,[4],29% (active)
same,outcome,[5],inactive
same,outcome,[6],inactive
COc1cc2c(cc1OC)C(/C=C/c1ccco1)=NCC2,membrane potential signal change,[1],-362% (active)
same,inhibition,[2],83% (active)
same,"percent change from control (negative = decrease, positive = increase)",[3],-64% (active)
same,inhibition,[4],62% (active)
same,inhibition,[5],72.5% (active)
same,outcome,[6],inactive
CCc1ccc(OCC(=O)N(Cc2ccccc2)C2CCS(=O)(=O)C2)cc1 (centres undefined),outcome,[1],inactive
same,outcome,[2],inactive
same,"percent change from control (negative = decrease, positive = increase)",[3],8.5% (active)
same,outcome,[4],inactive
same,outcome,[5],inactive
same,outcome,[6],inactive
CCOC(=O)c1sc2nc(CSCC(=O)OCc3ccc(C(=O)OC)o3)[nH]c(=O)c2c1C,membrane potential signal change,[1],148% (active)
same,outcome,[2],inactive
same,outcome,[3],inactive
same,outcome,[4],inactive
same,inhibition,[5],90% (active)
same,activation,[6],134% (active)
CC(C)c1ccc(NC(=O)Cn2ncc3ccccc32)cc1,outcome,[1],inactive
same,outcome,[2],inactive
same,outcome,[3],inactive
same,outcome,[4],inactive
same,outcome,[5],inactive
same,outcome,[6],inactive
CN1CCN(c2ccc([N+](=O)[O-])c(Sc3nc4ccccc4[nH]3)c2)CC1,membrane potential signal change,[1],-66.5% (active)
same,outcome,[2],inactive
same,"percent change from control (negative = decrease, positive = increase)",[3],-14.5% (active)
same,inhibition,[4],58.5% (active)
same,inhibition,[5],52.5% (active)
same,outcome,[6],inactive
O=C(Nc1cccc(Cl)c1)Nc1ccccc1NS(=O)(=O)c1cccs1,outcome,[1],inactive
same,outcome,[2],inactive
same,"percent change from control (negative = decrease, positive = increase)",[3],-12.5% (active)
same,inhibition,[4],36.5% (active)
same,outcome,[5],inactive
same,outcome,[6],inactive
same,inhibition,[7],122% (active)
same,fluorescence ratio (Tl flux),[8],0.346 (active)
same,inhibition,[9],78.7% (active)
same,inhibition,[10],109% (active)
CC(C)(C)n1nnnc1C(c1ccc2ncccc2c1)N1CCSCC1 (centres undefined),outcome,[1],inactive
same,outcome,[2],inactive
same,"percent change from control (negative = decrease, positive = increase)",[3],19% (active)
same,inhibition,[4],33% (active)
same,inhibition,[5],84% (active)
same,activation,[6],140% (active)
O=C(CN1CCCCCC1)NCCN1C(=O)S/C(=C\c2ccccc2Cl)C1=O,outcome,[1],inactive
same,outcome,[2],inactive
same,outcome,[3],inactive
same,inhibition,[4],36% (active)
same,outcome,[5],inactive
same,outcome,[6],inactive
Cn1c(/C(C#N)=C2/CCCCCN2)nc2ccccc21,outcome,[1],inactive
same,outcome,[2],inactive
same,outcome,[3],inactive
same,outcome,[4],inactive
same,outcome,[5],inactive
same,outcome,[6],inactive
Cc1ccc(/C=C/C(=O)C2C(=O)c3ccccc3C2=O)cc1,activation,[11],227% (active)
same,potentiation,[12],58.5% (active)
same,potentiation,[13],206% (active)
same,outcome,[14],inactive
COc1ccc(NC(=O)CC2C(=O)N(c3ccc(Cl)cc3)C(=S)N2NC(=O)c2cccc(F)c2)cc1 (centres undefined),outcome,[11],inactive
same,outcome,[12],inactive
same,outcome,[13],inactive
same,outcome,[14],inactive
Cc1cccc(C)c1NC(=S)NC(=O)c1ccc(Br)o1,activation,[11],394% (active)
same,potentiation,[12],122% (active)
same,potentiation,[13],412% (active)
same,outcome,[14],inactive
CCCCN(CCCC)C(=S)NC(=O)c1ccccc1Cl,activation,[11],556% (active)
same,potentiation,[12],238% (active)
same,potentiation,[13],542% (active)
same,outcome,[14],inactive
Cc1cc(/C=N\NC(=O)CC(=O)NC2CCCCC2)c(C)n1-c1cccc(Cl)c1Cl,outcome,[11],inactive
same,outcome,[12],inactive
same,potentiation,[13],153% (active)
same,outcome,[14],inactive
Cn1ccnc1SCC(=O)NC1CC1,outcome,[11],inactive
same,outcome,[12],inactive
same,outcome,[13],inactive
same,outcome,[14],inactive
CCc1ccc(NC(=O)C(=O)NNC(=O)c2ccc(OC)cc2)cc1,activation,[11],326% (active)
same,potentiation,[12],149% (active)
same,potentiation,[13],367% (active)
same,outcome,[14],inactive
COc1cccc(/C=N/Nc2snc(SC)c2C#N)c1O,outcome,[11],inactive
same,outcome,[12],inactive
same,outcome,[13],inactive
same,outcome,[14],inactive
CCOC(=O)c1c(NC(=S)NC)sc2c1CC(C)(C)SC2,activation,[11],498% (active)
same,potentiation,[12],126% (active)
same,potentiation,[13],444% (active)
same,outcome,[14],inactive
FC(F)(F)c1cc(N2CCNCC2)c2ccccc2n1,outcome,[11],inactive
same,outcome,[12],inactive
same,outcome,[13],inactive
same,outcome,[14],inactive
COc1ccc(OCc2cc(C(=O)N(C)CC3CCCCO3)no2)c(Cl)c1 (centres undefined),outcome,[11],inactive
same,potentiation,[12],17.5% (active)
same,outcome,[13],inactive
same,outcome,[14],inactive
Oc1c(Cl)cc(Cl)c2cccnc12,activation,[11],148% (active)
same,potentiation,[12],67% (active)
same,potentiation,[13],211% (active)
same,outcome,[14],inactive
Cc1noc(C)c1S(=O)(=O)Nc1ccc(C#N)cc1,outcome,[11],inactive
same,outcome,[12],inactive
same,outcome,[13],inactive
same,outcome,[14],inactive
